Data reported in PubChem BioAssay AID686935 (National Center for Advancing Translational Sciences (NCATS), 2013).
Records with an inconclusive call do not appear. A number with no mark means an inactive call. The source made the active and inactive calls. Calls follow the shape of the dose curve; as a rule, active = well fitted curve in the direction sought with a large enough effect; inconclusive = small, poorly fitted or top-dose-only effect, or another doubt; inactive = no such curve, though single readings can be large or run the other way.

assay: qHTS Assay for Lipid Storage Modulators: CytotoxicityAssay against Probe and Analogs; details: 3T3-L1 adipocytes cytotoxicity, imaging cell count; series mostly up to 20 µM; activity change, negative = cytotoxicity: at the top concentration
Source text: Storing lipids as a reservoir for energy or the anabolism of elementary metabolites is a common feature of probably all cells and is conserved from bacteria to humans. The universal cellular lipid storage organelle is the so-called lipid storage droplet (LD). Although ubiquitous, LDs share a simple structure composed of a hydrophobic core that harbors the storage lipids, which is shielded by a droplet-specific phospholipid monolayer to which proteins are attached. The current model of LD biogenesis involves an incorporation of the lipid core into the membrane leaflets of the endoplasmic reticulum (ER) followed by a subsequent budding-like maturation of a LD, which ultimately pinches off. Once released, LD volume can increase by localized lipogenesis or fusion of existing droplets. Storage lipids are re-mobilized enzymatically by lipase activity. Lipase regulation in the adipocyte is heavily studied and involves multiple components including catecholamine signaling, the LD-associated proteins Perilipin and comparative gene identification-58 (CGI-58) and at least two lipases named hormone sensitive lipase (HSL) and adipocyte triglyceride lipase (ATGL). LD regulation outside of the adipocyte is poorly understood and only few components are known. However, there is an urgent need to learn more about ectopic fat depots as mislocalized storage of lipids, for example in the liver or muscle, is an eminent health problem associated with insulin resistance or the metabolic syndrome. We developed a laser-scanning cytometer assay to enable 1,536-well screening and combined the results of the small molecules screen with an RNAi database based on lipid storage. In this assay we tested analogs of the probe in a cytotoxicity assay. NIH Molecular Libraries Probe Production Centers Network [MLPCN] NIH Chemical Genomics Center [NCGC] MLPCN Grant: MH085686 Assay Submitter (PI): Mathias Beller, Max-Planck-Institut fur Biophysikalische Chemie
3T3-L1 cells were obtained from ATCC (CL-173). Pre-adipocyte medium (PM-1),differentiation medium (DM-2) and after adipocyte medium (AM-1) were purchased from Zen-Bio (# PM-1-L1, DM-2-L1, AM-1-L1). […] of PM-1containing 3,000 cells was dispensed into each well of a 96-well plate (Corning, #3340), and the assay plates were incubated at 37 °C, 95% humidity and 5% CO2 for 3-5 days. The differentiation of pre-adipocyte to adipocyte was induced by removing the pre-adipocyte medium and replacing with […] of differentiation medium. […] of compounds at different concentrations dissolved in differentiation medium were added to the assay plates, along with medium exchange for differentiation to test their effects on adipocyte differentiation. The final DMSO concentration was 0.5%. Triacsin C (Sigma-Aldrich T-4540), an inhibitor of long-chain fatty acyl CoA synthetase that blocks synthesis of triglycerides, was used as a positive control for lipid under-storage. After 3 days, differentiation medium was replaced with 200ul of adipocyte maintenance medium and assay plates were incubated for 4 days. Cells were then fixed using4% of paraformaldehyde in PBS for 30 minutes at room temperature, washed 3 times with PBS buffer. Finally, the cells were stained using […] of PBS containing BODIPY lipid dye 493/530 (1:2000 -, Life Technologies, # D-3922), Hoechst 33342 (1:1000, Life Technologies, #H3570) and CellMask deep red dye (1:10,000 , Life Technologies, #H32721). Images were acquired using InCell 2000 (GE), number of cells, number of lipids, size of lipids and cells were analysis using GE Investigator software.

Row | SMILES | activity change, negative = cytotoxicity [%] | Potency
1 | CCn1c(C(=O)NCCc2ccc(OC)cc2)cc2sccc21 | 28.8 | –
2 | CCOc1ccc(CCNC(=O)c2cc3ccccc3o2)cc1OCC | 21.8 | –
3 | CCOC(=O)C1CCN(C(=O)C(C)(C)NC(=O)Nc2ccc(-c3ccccc3)cc2)CC1 | 20.7 | –
4 | CCOc1ccc(CCNC(=O)c2cccc(C(=O)c3ccccc3)c2)cc1OCC | -9.68 | –
5 | CCOc1ccc(CCNC(=O)c2cc3sccc3n2Cc2ccncc2)cc1OCC | -7.21 | –
6 | CCOc1cc(F)c(CCNC(=O)c2cc3sccc3n2Cc2ccccc2)cc1OCC | 7.21 | –
7 | CCOc1ccc(CCNC(=O)c2ccnn2Cc2cccc(C)c2)cc1OCC | 6.45 | –
8 | CCOc1ccc(CCNC(=O)c2cc3sccc3n2C)cc1OCC | 17.7 | –
9 | CCOc1ccc(CCNC(=O)c2cc3sccc3n2Cc2ccccn2)cc1OCC | 1.82 | –
10 | CC(C)Oc1ccc(CCNC(=O)c2cc3sccc3n2Cc2ccccc2)cc1OC(C)C | 8.18 | –
11 | CCOc1ccc(CCNC(=O)c2cc3sccc3n2Cc2ccccc2)cc1OCC | -8.87 | –
12 | CCOc1cc(CCNC(=O)c2cc3sccc3n2Cc2ccccc2)cc(F)c1OCC | – | 7.08 µM (active)
